# In all, about 8,300 sequences were measured (“log2 fold change of degron read counts, EGFP-low vs EGFP+ sorted cells (limma voom), compound-induced degradation”: median about -1.1, highest 2% from about 3.2 on). Shown is part of a subset that was picked to be rich in the highest values.
# T1: CRBN, Q96SW2
# T1 chain: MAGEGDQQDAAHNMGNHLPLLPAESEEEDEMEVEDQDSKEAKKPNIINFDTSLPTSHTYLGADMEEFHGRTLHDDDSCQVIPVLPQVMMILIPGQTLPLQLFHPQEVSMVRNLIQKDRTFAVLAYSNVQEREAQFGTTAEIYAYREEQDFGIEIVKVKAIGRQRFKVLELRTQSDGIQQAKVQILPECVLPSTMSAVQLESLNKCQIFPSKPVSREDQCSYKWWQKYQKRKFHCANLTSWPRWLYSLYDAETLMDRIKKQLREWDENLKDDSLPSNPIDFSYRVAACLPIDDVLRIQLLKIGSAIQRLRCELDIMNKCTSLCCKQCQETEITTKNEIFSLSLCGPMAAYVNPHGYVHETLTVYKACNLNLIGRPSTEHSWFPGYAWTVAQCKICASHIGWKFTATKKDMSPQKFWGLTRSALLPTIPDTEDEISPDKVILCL
# Target: T1, CRBN, Q96SW2
# Experiment: log2 fold change of degron read counts, EGFP-low vs EGFP+ sorted cells (limma voom), compound-induced degradation; higher = more compound-induced degradation of the degron-EGFP fusion; degrons are variants of IKZF1/3 zinc finger 2; compound dose not given here
# Details: Jurkat, 18 h
# [1] = compound: compound 19 (5-tert-butyl-thalidomide)
# [2] = compound: compound 22 (5-morpholino-thalidomide)
# [3] = compound: compound 33 (diphenyl IMiD analogue)
# 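Also: pooled lentiviral library of zinc finger degron-EGFP fusions in mCherry-positive Jurkat cells, FACS-sorted after compound exposure, with degron abundance counted by next-generation sequencing.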
Sequence,log2 fold change of degron read counts [1],log2 fold change of degron read counts [2],log2 fold change of degron read counts [3],log2 fold change of degron read counts (compound: thalidomide)
"FICNQCGRSFTQKGNLLRHIKL [46F_47I_49N_50Q_52G_53R_54S_55F_67L_, Q9UKT9]",-3.32,-3.15,-3.35,-3.61
"FACEQCGAKFTQKGNLLRHIKL [46F_47A_49E_50Q_52G_53A_54K_55F_67L_, Q9UKT9]",1.9,-1.51,-3.24,-1.44
"LTCEICGFECTQKGNLLRHIKL [46L_47T_49E_50I_52G_53F_54E_55C_67L_, Q9UKT9]",-0.328,0.102,-0.375,0.759
"FSCPICGHVFTQKGNLLRHIKL [46F_47S_49P_50I_52G_53H_54V_55F_67L_, Q9UKT9]",-2.55,-2.29,-1.52,-1.64
"FLCDVCGAKFTQKGNLLRHIKL [46F_47L_49D_50V_52G_53A_54K_55F_67L_, Q9UKT9]",-1.99,-3.99,-1.78,-0.928
"FLCEICGHCFTQKGNLLRHIKL [46F_47L_49E_50I_52G_53H_54C_55F_67L_, Q9UKT9]",-3.3,-3.75,-3.16,-2.4
"FMCEICGHTFTQKGNLLRHIKL [46F_47M_49E_50I_52G_53H_54T_55F_67L_, Q9UKT9]",-3.32,-4.22,-2.78,-3.14
"LICPICGFRCTQKGNLLRHIKL [46L_47I_49P_50I_52G_53F_54R_55C_67L_, Q9UKT9]",0.753,2.24,1.19,2.84
"LWCPICGFRCTQKGNLLRHIKL [46L_47W_49P_50I_52G_53F_54R_55C_67L_, Q9UKT9]",3.02,3.7,2.31,2.05
"LACPICGFNCTQKGNLLRHIKL [46L_47A_49P_50I_52G_53F_54N_55C_67L_, Q9UKT9]",2.23,1.61,1.93,1.49
"LGCPICGFRCTQKGNLLRHIKL [46L_47G_49P_50I_52G_53F_54R_55C_67L_, Q9UKT9]",3.17,2.04,0.549,1.14
"LDCPICGFNCTQKGNLLRHIKL [46L_47D_49P_50I_52G_53F_54N_55C_67L_, Q9UKT9]",-0.713,-1.04,-0.142,0.706
"LWCPICGFNCTQKGNLLRHIKL [46L_47W_49P_50I_52G_53F_54N_55C_67L_, Q9UKT9]",2.43,3.5,2.36,1.53
"FRCPICGAIFTQKGNLLRHIKL [46F_47R_49P_50I_52G_53A_54I_55F_67L_, Q9UKT9]",-1.29,-0.543,0.89,1.18
"FTCEQCGAQFTQKGNLLRHIKL [46F_47T_49E_50Q_52G_53A_54Q_55F_67L_, Q9UKT9]",-2.06,-1.12,0.532,-0.012
"FFCPICGHVFTQKGNLLRHIKL [46F_47F_49P_50I_52G_53H_54V_55F_67L_, Q9UKT9]",-0.996,-1.35,-1.19,-1.12
"FACPICGHTFTQKGNLLRHIKL [46F_47A_49P_50I_52G_53H_54T_55F_67L_, Q9UKT9]",-2.03,-2.66,-2.44,-2.56
"FKCNVCGAVFTQKGNLLRHIKL [46F_47K_49N_50V_52G_53A_54V_55F_67L_, Q9UKT9]",-2.44,-2.91,-3.25,-2
"FWCEICGAHFTQKGNLLRHIKL [46F_47W_49E_50I_52G_53A_54H_55F_67L_, Q9UKT9]",3.45,3.78,2.18,1.05
"FCCEICGAHFTQKGNLLRHIKL [46F_47C_49E_50I_52G_53A_54H_55F_67L_, Q9UKT9]",2.06,0.682,1.31,1.03
"FFCEICGAHFTQKGNLLRHIKL [46F_47F_49E_50I_52G_53A_54H_55F_67L_, Q9UKT9]",3.34,3.33,2.07,1
"FECEICGAHFTQKGNLLRHIKL [46F_47E_49E_50I_52G_53A_54H_55F_67L_, Q9UKT9]",-0.919,-2.34,1.1,1.26
"FACEICGAHFTQKGNLLRHIKL [46F_47A_49E_50I_52G_53A_54H_55F_67L_, Q9UKT9]",3.32,1.02,0.285,-0.547
"FICEICGAHFTQKGNLLRHIKL [46F_47I_49E_50I_52G_53A_54H_55F_67L_, Q9UKT9]",-0.091,1.87,1.79,2.1
"FTCEICGAHFTQKGNLLRHIKL [46F_47T_49E_50I_52G_53A_54H_55F_67L_, Q9UKT9]",0.467,0.746,1.69,2.11
"FNCEICGAHFTQKGNLLRHIKL [46F_47N_49E_50I_52G_53A_54H_55F_67L_, Q9UKT9]",2.65,0.0954,-0.0262,-0.422
"FLCEICGAHFTQKGNLLRHIKL [46F_47L_49E_50I_52G_53A_54H_55F_67L_, Q9UKT9]",0.729,-1.66,0.445,0.792
"FQCEICGAHFTQKGNLLRHIKL [46F_47Q_49E_50I_52G_53A_54H_55F_67L_, Q9UKT9]",-0.0399,0.799,0.886,3.17
"FYCEICGAHFTQKGNLLRHIKL [46F_47Y_49E_50I_52G_53A_54H_55F_67L_, Q9UKT9]",3.61,3.49,2.57,1.24
"FMCEICGAHFTQKGNLLRHIKL [46F_47M_49E_50I_52G_53A_54H_55F_67L_, Q9UKT9]",-0.196,-0.917,1.94,0.547

# Source: the supplement of paper PMC12645437, “Orthogonal IMiD-Degron Pairs Induce Selective Protein Degradation in Cells” (ACS Chemical Biology, 2025)
